The list is not random: actives were taken first. Their share in the collection is about 2.4%.
WRN helicase inh: blocks human WRN helicase | Q14191 | Potency, µM (doses to about 114 µM), for the others: top-dose activity change, negative = inhibition, hits mostly inhibitors | WRN helicase unwinding, fluorescent forked duplex, kinetic | AID 651768 | actives 0.46% (n = 360,000); note: potency is the fitted concentration of half-maximal effect; % is set by controls: 0 for no effect and ±100 for the full control effect; nearly all actives have a fitted effect of over 55% in size
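Primary qHTS, 1536-well format. 20 nM WRN + compound, 15 min RT; start with 100 nM forked fluorophore/quencher duplex, 2 mM ATP (final); kinetic read ex 525/em 598 nm.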
Pol eta inh-1: blocks human DNA polymerase eta activity | recombinant Pol eta, fluorescent DNA replication assay | Potency, µM (titrated, usually from 114 µM), inactives show at the highest dose activity change, negative = inhibition, hits mostly inhibitors | AID 588591 | actives 1.2% (n = 390,000); note: potency is the fitted concentration of half-maximal effect; % is set by controls: 0 for no effect and ±100 for the full control effect
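Pol eta at 10 nM preincubated with compounds 15 min at room temperature; reaction started with fluorescent substrate (50 nM final) and read kinetically at 0 and 10 min.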
FEN1 inhibitor: human FEN1 inhibition; P39748; Recombinant FEN1 flap cleavage, fluorescence, 15 min; Potency, µM (doses to about 114 µM), for inactives: at the top dose activity change, negative = inhibition, usual class: inhibitors; actives 0.35% (n = 390,000); AID 588795; note: potency is the fitted concentration of half-maximal effect; % is set by controls: 0 for no effect and ±100 for the full control effect; nearly all actives have a fitted effect of over 65% in size
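Recombinant FEN1 (10 nM) was preincubated with pin-transferred compounds for 15 min at room temperature, then flap DNA substrate (50 nM final) was added. Plates were read at 0 and 15 min, and normalized concentration–response data were fitted to a four-parameter Hill equation.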
Pol beta inh: inhibitors of human DNA polymerase beta | actives 1.3% (n = 340,000) | AID 485314 | P06746 | Potency, µM (top dose mostly 114 µM), inactives show at the top dose activity change, negative = inhibition, hits mostly inhibitors | Pol beta primer extension/strand displacement, fluorescence kinetic; note: potency is the fitted concentration of half-maximal effect; % is set by controls: 0 for no effect and ±100 for the full control effect
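Homogeneous kinetic assay of primer extension and strand displacement by 10 nM Pol beta, preincubated 15 min at room temperature with compound before 50 nM substrate (final) was added. Read at 0 and 10 min; four-parameter Hill fit.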
POLI inh: inhibitors of human DNA polymerase iota. Q9UNA4. Pol iota fluorescent replication assay, 10 min. Potency, µM (series often up to 115 µM), for the others: at the highest dose activity, negative = inhibition, hits mostly inhibitors. actives 1% (n = 390,000). AID 588590; note: potency is the fitted concentration of half-maximal effect
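Fluorescent replication assay read twice, at 0 min and 10 min after adding 50 nM (final) substrate. Enzyme (10 nM) and compounds were first incubated 15 min at room temperature; enzyme-free buffer wells were negative controls.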
Pol kappa inh-1: inhibitors of human DNA polymerase kappa; Q9UBT6; Potency, µM (top dose mostly 107 µM), inactives show at the top dose activity, negative = inhibition, hits mostly inhibitors; actives 0.53% (n = 400,000); purified Pol kappa, fluorescent DNA synthesis assay, 10 min; note: potency is the fitted concentration of half-maximal effect; % is set by controls: 0 for no effect and ±100 for the full control effect
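Pol kappa 10 nM + cpd, 15 min RT; start w/ substrate 50 nM final; fluorescence kinetic read, 0 and 10 min. Neg ctrl: buffer, no enzyme.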
GALK confirm: confirmation of human galactokinase (GALK) inhibitors; shares compounds with Pol eta inh-1; purified GALK, Kinase-Glo ATP depletion luminescence; Potency, µM (titrated, usually from 115 µM), without a hit: at the top dose activity, negative = inhibition, hits mostly inhibitors; actives 70% (n = 150)
GALK redox cs: counter-screen for GALK inhibitors: redox cycling H2O2 generation; shares compounds with Pol eta inh-1; Phenol red-HRP H2O2 redox cycling, absorbance 600 nm; Potency, µM (series often up to 115 µM), inactives show top-dose activity change, negative = H2O2 signal, actives largely listed as inhibitors; actives 40% (n = 150)
HEK293 tox: counter-screen for GALK inhibitors: HEK293 cell cytotoxicity | shares compounds with Pol eta inh-1 | HEK-293 viability, ATP luminescence (CellTiter-Glo), 24/48 h | Potency, µM (titrated, usually from 46.1 µM), without a hit: at the top dose activity change, negative = cytotoxicity, usual class: inhibitors | actives 10% (n = 170); note: potency is the fitted concentration of half-maximal effect; % is set by controls: 0 for no effect and ±100 for the full control effect
Pol kappa inh-2: Pol kappa (human) inhibition, cherry-pick confirmation; shares compounds with Pol eta inh-1; purified Pol-kappa, fluorescent strand-displacement substrate; Potency, µM, usual class: inhibitors; actives 76% (n = 920); note: potency is the fitted concentration of half-maximal effect
Pol eta inh-2: Pol eta (human) inhibition, cherry-pick confirmation. Potency, µM, usual class: inhibitors. Pol eta primer extension, TAMRA/BHQ fluorescence, 10 min. AID 720502. actives 64% (n = 2,600). shares compounds with Pol eta inh-1; note: potency is the fitted concentration of half-maximal effect
* marks the source's active call; other numbers are inactive results; ? = inconclusive; / = no result given; ! = not active in a repeat; [ ] = dose if it differs, or a comment. Calls come from the whole dose curve; as a rule, active = well fitted curve in the direction sought with a large enough effect; inconclusive = small, poorly fitted or top-dose-only effect, or another doubt; inactive = no such curve, though single readings can be large; an effect the other way counts as inactive or inconclusive.

SMILES	WRN helicase inh	Pol eta inh-1	FEN1 inhibitor	Pol beta inh	POLI inh	Pol kappa inh-1	Pol eta inh-2	others
O=C1CSC(c2cccnc2)N1c1ccccc1 (centres undefined)	-4%	3%	18%	-2%	-4%	-16%	/
Cc1nnc(SCC(=O)Nc2nc(-c3ccccc3)cs2)n1N	3%	-13%	-5%	29%	-7%[58.9 µM]	-8%	/
COc1cc(/C=C2\C(=N)N3N=C(S(C)(=O)=O)SC3=NC2=O)ccc1OS(=O)(=O)c1ccccc1	/	/	/	?	/	/	/	GALK confirm=38µM*;GALK redox cs=1%;HEK293 tox=-10%
Cn1c(=O)c2c(nc(SCC(=O)Nc3ccc(F)cc3F)n2Cc2ccccc2)n(C)c1=O	/	/	10%	16%	-28%	-15%	/
CCc1cc[n+](C2=C([O-])c3ccccc3C(=O)/C2=N\S(=O)(=O)c2cccs2)cc1	-32%	50µM*	2%	?	?	-19%	76*
CC(C)c1nnc(NC(=O)c2nc(S(=O)(=O)Cc3ccc(F)cc3)ncc2Cl)s1	-7%	2%	4%	89%	?	-2%	/
Cc1ccc(CN2CCCn3nc(C(=O)NCCc4ccccc4Cl)cc3C2=O)cc1	/	-6%	24%	2%	17%	-12%[60.1 µM]	/
CN(C)S(=O)(=O)N1CCC(Oc2cccc(C(=O)N3CCCCCC3)c2)CC1	-19%	-10%	11%	-8%	9%	-6%	/
O=C(O)c1cccc(NC(=O)c2cccc(S(=O)(=O)Nc3cccc(C(=O)O)c3)c2)c1	/	14%	1%	0%	6%	-4%[60.1 µM]	/
Cc1ccc2ncc(C)c(C)c2c1	/	/	2%	/	17%	7%	/
O=C(NC1CCCC1)c1ccc(CSc2nc3ccncc3n2Cc2cccc(F)c2)cc1	/	-8%	-18%	14%	8%	2%	/
COC(=O)C1=C(C)N(C)C(=O)NC1c1cc2c(cc1[N+](=O)[O-])OCO2 (centres undefined)	-15%	0%	3%	?	?	-13%	/
N=C1/C(=C\c2ccc(SCc3ccco3)o2)C(=O)N=C2SC=NN12	56µM*	14µM*	?	40µM*	?	50µM*	54*
CN(C(=O)/C=C/c1ccco1)c1ccccc1C(=O)O	-9%	45µM*	3%	18µM*	?	?	?
C=CCOc1ccc(C(c2c(C(=O)O)[nH]c3ccccc23)c2c(C(=O)O)[nH]c3ccccc23)cc1	?	32µM*	-4%	20µM*	18µM*	79µM*	?	Pol kappa inh-2=?
O=C(O)c1ccc(S(=O)(=O)N[C@@H](Cc2ccc(O)cc2)C(=O)O)cc1	/	/	/	/	/	/	38*	Pol kappa inh-2=11*
CCOc1ccc(C(=O)N2CCCCC2CCN2CCOCC2)cc1 (centres undefined)	/	-15%	-2%	29%	14%	-2%	/
COc1ccc(/C=N\NC(=O)c2ccc([N+](=O)[O-])c(C)c2)cc1COc1ccccc1C(N)=O	?	-20%	79µM*	?	45%	-12%	/	Pol kappa inh-2=38*
CCN(c1cccc(C)c1)S(=O)(=O)c1nnc(NC(=O)C2CCCCC2)s1	/	-13%	2%	-12%	5%	-5%	/
CC(=O)c1ccc(S(=O)(=O)Nc2ccc(-n3cnnn3)cc2)cc1	5%[11.6 µM]	32µM*	6%	/	40µM*	-35%	?
C=CC1=C(C(=O)O)N2C(=O)C(NC(=O)Cc3ccccc3)C2SC1 (centres undefined)	?	22µM*	-13%	?	13µM*	79µM*	67*
C[C@H]1O[C@@H](n2cc(F)c(=O)[nH]c2=O)[C@H](O)[C@H]1O	/	/	7%[57.1 µM]	/	/	-1%[60.1 µM]	/
CS(=O)(=O)C1=NSC2=NC(=O)/C(=C\c3ccc(OS(=O)(=O)c4ccccc4)cc3)C(=N)N21	-17%[11.6 µM]	50µM*	-6%	?	-45%	3%	/	GALK confirm=33µM*;GALK redox cs=-20%;HEK293 tox=2%
CC(c1ccccc1)N1C(=O)c2ccc(C(=O)Nc3ccc(Br)cc3C(=O)O)cc2C1=O (centres undefined)	-15%[11.6 µM]	50µM*	-32%	14%	-13%	-8%	76*
Clc1ccc(N=c2ssnc2Cl)nc1	51%	6%	?	-1%	17%	-9%	/
SMILES	WRN helicase inh	Pol eta inh-1	FEN1 inhibitor	Pol beta inh	POLI inh	Pol kappa inh-1	Pol eta inh-2	others
CS(=O)(=O)c1cccc(C(=O)Nc2ccc(-c3nc4ccccc4[nH]3)cc2)c1	-3%	-11%	8%	9%	?	-12%	/
COc1cc(/C=C2\C(C)=C(C#N)c3nc(N)c(C#N)c(C)c32)ccc1OCC(=O)O	-15%	22µM*	?	2%	-25%	-35%	38*
O=C(COc1ccccc1F)Nc1ccc(S(=O)(=O)NCc2ccco2)cc1	-2%	-11%	1%	-3%	7%	-8%	/
CCS(=O)(=O)C1=NSC2=NC(=O)/C(=C\c3ccc(OS(=O)(=O)c4ccccc4)c(OC)c3)C(=N)N21	-21%	40µM*	-26%	?	-13%	-7%	/	GALK confirm=47µM*;GALK redox cs=11%;HEK293 tox=-5%
Cc1nc2ccccc2n2c(O)c(CC(=O)O)cc12	?	79µM*	?	?	?	?	?	Pol kappa inh-2=67*
Oc1ccc(/C=N/n2c(COc3ccccc3)n[nH]c2=S)cc1O	?	?	3%	6.3µM*	6.3µM*	20µM*	17*
CC(C)(C)n1ncc2c(=O)n(Cc3c(Cl)cccc3Cl)cnc21	/	/	-14%	/	5%	8%	/

Screens as filed in PubChem BioAssay.
